The full list was thinned out, with hits kept by preference.
KDM5B inhibitor = KDM5B demethylase inhibition. KDM5B demethylase, FDH-coupled NADH fluorescence (FDH is formaldehyde dehydrogenase). Potency, µM (titrated, usually from 57.7 µM), most hits filed as inhibitors. Q9UGL1. hit rate 2.6% among 220,000; active = well fitted inhibition curve with a large enough effect; also: nearly all actives have a fitted effect of over 70% in size
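Compound dilutions met 200 nM (final) KDM5BΔAP for 10 min at room temperature before substrate addition. The substrate mix held 12.5 µM H3K4me3 with cofactors 25 µM α-ketoglutarate and 50 µM Fe²⁺. NADH signal gain over 30 min defined activity.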
Each line names hits and unclear results; the compound was inactive in the other large screens.

O=S(=O)(Cc1ccccc1)NCc1cccc(CNS(=O)(=O)Cc2ccccc2)c1	none
Cc1noc(C)c1CC(=O)N1CCCC(c2noc(COc3ccccc3)n2)C1 (configuration not stated)	none
COC(=O)CC(NC(=O)c1cc(C)nc2c1cnn2C(C)C)c1ccccc1Cl (configuration not stated)	none
CCN(CC)c1ccc(CNC(=O)c2scnc2C)cn1	none
CCCCS(=O)(=O)N1CCc2n[nH]c(=O)n2CC1	KDM5B inhibitor 20µM
CCc1noc(-c2ccn3c(CNC(=O)Cc4ccc(C)cc4)nnc3c2)n1	KDM5B inhibitor 28.2µM
O=C(NCc1cccc(F)c1)C1CCc2sc(C(=O)N3CCCCC3)cc2C1 (configuration not stated)	none
Cc1cccc(C)c1CN1CCCC12Cc1ccccc1CNC2=O (configuration not stated)	none
Cc1cn2nc(C(=O)N3CCN(c4ccccn4)CC3)cc2c(N2CCCC2)n1	KDM5B inhibitor 25.1µM
CCCOCCNC(=O)c1c(C)noc1-c1cccs1	KDM5B inhibitor 25µM
NC(=O)CCN1CCN(S(=O)(=O)c2ccc(F)c(F)c2)CC1	none
COc1ccc(CCNC(=O)c2c(C)noc2-c2cccs2)cc1OC	none
CS(=O)(=O)Cc1ccc(-c2ccc(F)cc2C(F)(F)F)nc1	none
Cc1ccc(Cl)cc1OCc1n[nH]c(=S)n1C	none
Cc1cc(NC(=O)CNc2cc(S(=O)(=O)N3CCOCC3)ccc2N2CCCC2)no1	none
Cc1ccc(C)c(C(=O)NCCn2ccn3nc(-c4cc(C)ccc4C)cc3c2=O)c1	KDM5B inhibitor 31.6µM
CCC(O)c1cc2n(n1)CCN(C(=O)CCn1cnc3ccccc3c1=O)C2 (configuration not stated)	none
COc1cccc(CN2CCc3nc(C(=O)NCC4CC4)oc3CC2)c1	KDM5B inhibitor 39.8µM
Cc1noc2c(NC(C)C)cc(-c3ccccc3)nc12	none
Cc1cccc(N2NC3(CCCC(C)C3)NC2=S)c1C (configuration not stated)	none
Cc1cccc(C)c1NC(=O)CN(C)C(=O)c1cccc(S(=O)(=O)NCC2CCCO2)c1 (configuration not stated)	none
O=c1cc(N2CCOCC2)oc2c(NCC3CCOCC3)nccc12	KDM5B inhibitor 31.6µM
COc1ccc(CNC(=O)C(C)OC(=O)c2cc(Cl)c[nH]2)cc1 (configuration not stated)	none
O=C(NC1CCCCC1)c1ccc(Cl)nc1	none
O=C(NCc1ccc(F)cc1)C1CCN(S(=O)(=O)/C=C/c2ccccc2)CC1	none
Cc1ccc(S(=O)(=O)N(C)CCc2noc(-c3ccccc3Cl)n2)c2nsnc12	none
CN(C)C(=O)C(Sc1nc2cc(S(=O)(=O)N3CCCCC3)ccc2o1)c1ccccc1 (configuration not stated)	none
Cc1cccc(C(=O)NCc2nnc3c(-c4nc(C(C)C)no4)cccn23)c1	KDM5B inhibitor 28µM
CC(NC(=O)C1CCN(c2cc(C(F)(F)F)ncn2)CC1)c1ccc(F)cc1 (configuration not stated)	none
O=C1NC2(CCN(Cc3ccc(F)cc3)CC2)COc2ccccc21	none
Cn1cnc([N+](=O)[O-])c1NCc1ccccc1	none
O=C1c2cc(N3CCOCC3)nc(-c3cccnc3)c2CN1c1ccccc1	KDM5B inhibitor 40µM
O=C(NCC1CCOCC1)c1cnccn1	none
c1ccc(CN2CCC[C@H]2c2nc(-c3ccc(N4CCOCC4)nc3)no2)cc1	KDM5B inhibitor 32µM
COCCn1ccc2c(C3=CCOCC3)nc(-c3cccc4cn[nH]c34)cc21	KDM5B inhibitor 35µM
C=C(C)CC1C(Br)=CCC[N+]1(C)C (configuration not stated)	none
CCCCCn1nc(C(=O)N2CCN(c3ccc(F)cc3)CC2)c2ccccc2c1=O	none
FC(F)(F)c1cc(N2CCNCC2)c2ccccc2n1	none
CC(C)c1nc2c(c(-c3ccc(O)cc3)n1)CN(C(=O)Nc1ccc(Cl)cc1)CC2	none
CCCN1CCN(CCCN)CC1	none
CC1=C(C(=O)Nc2ccccc2)C(c2cccc(C)c2)N2C(CC(=O)NC3CC3)=CSC2=N1 (configuration not stated)	none
CCC(C(=O)Nc1nnc(COC)s1)c1ccccc1 (configuration not stated)	none
CN1CC(=O)N(C2CCCCC2)Cc2c1ncnc2N1CCOCC1	none
CC(=O)N1CCN(C(=O)c2cc3ccccc3[nH]c2=O)CC(O)C1 (configuration not stated)	KDM5B inhibitor 28.2µM
CCCc1cc(=O)[nH]c(-n2nc(C)cc2NC(=O)c2ccc(S(=O)(=O)N(CC)CC)cc2)n1	none
Cc1cccc(OCC(O)CN(Cc2ccccc2)Cc2ccccc2)c1 (configuration not stated)	none
COc1cccc(C(=O)Nc2cccc(-c3nncn3C)c2)c1	none
COC(=O)[C@@H]1Cc2ncn(Cc3ccccc3)c2CN1S(=O)(=O)c1cccc(C(F)(F)F)c1	none
CCC(C)NC(=O)N1CC(Oc2ccccc2-c2nc(-c3ccccc3)no2)C1 (configuration not stated)	none
COc1cccc(CNC(=O)Cn2c(N3CCOCC3)nc(C)cc2=O)c1	none
CCc1cccc(C)c1NC(=O)CN1C=C(C(=O)OC)C(C)=NS1(=O)=O	none
O=C(Cc1cccc(F)c1)N1CCC(c2nc(C3CCOCC3)no2)CC1	none
O=C(NC1CCCN(c2nc3ncccc3o2)C1)c1ccccc1F (configuration not stated)	none
O=C(Nc1oc2ccccc2c(=O)c1-c1ccccc1)c1ccccc1	none
Cc1ccc(C(=O)N2CCC(OC3CCN(C)CC3)CC2)s1	none
Cc1nc(-c2ccccc2Cl)sc1C(=O)N[C@H](CC(C)C)C(=O)O	none
Cc1ccc(-c2nc(CN3CCN(C(=O)c4ccco4)CC3)c(C)o2)cc1	none
CCCN(CC1CC1)C(=O)c1coc(COc2ccc3sc(C)nc3c2)n1	none
CCCOCCNC(=O)c1c(C)noc1-c1ccc(C(C)(C)C)cc1	none
N#Cc1cnc(N2CC3CCC(C2)N3CC(F)(F)F)s1	none
O=C(O)CCCc1c(-c2ccccn2)[nH]c2ccccc12	none
COc1cccc(C(=O)N[C@@H]2CN(Cc3cccnc3)C[C@H]2CN(C)C)c1	none
CC(C)c1ccc(S(=O)(=O)c2nnn3c2nc(N2CCCC2)c2sccc23)cc1	none
CC(=O)C1=CC[C@H]2[C@@H]3CC=C4C[C@@H](O)CC[C@]4(C)[C@H]3CC[C@]12C	none
CCOc1ccc(Nc2nc(-c3ccccc3)no2)cc1	none
Cc1cccc(-n2nc(-c3c(C)nc4scc(CC(=O)NC5CC5)n4c3=O)cc2C)c1	KDM5B inhibitor 25µM
Cn1ccc(Nc2nccc3c(=O)cc(-c4cn[nH]c4)oc23)n1	none
CN(Cc1ccccc1)c1oc(/C=C/c2ccccc2)nc1C#N	none
CCC(NC(=O)C1CC1)C12CC3CC(CC(C3)C1)C2 (configuration not stated)	none
CC1CCC(NC(=O)CCC2CCCO2)CC1 (configuration not stated)	none
CCn1ccc(C(=O)N2CCCC3(C2)Nc2cccnc2NC3=NCc2ccccc2)n1 (configuration not stated)	KDM5B inhibitor 28.2µM
CC1CCN(C(=O)C2CCN(C(=O)c3ccc4ccccc4n3)CC2)CC1	none
COc1ccc(-c2noc(-c3nc(-c4cccnc4)no3)n2)cc1	KDM5B inhibitor 35µM
N#Cc1ccc(OCC(=O)c2ccc3c(c2)CCCC3)cc1	none
COc1cccc(N2C(=O)NC(=NC3CCCC3)C23CCCN(C(=O)c2ccc(C)cc2)C3)c1 (configuration not stated)	none
O=C1CCC(C(=O)OCc2cccc(Cl)c2)=NN1	none
O=C(c1cccnc1)N1C[C@@H]2OCC(=O)N(CC3CC3)[C@@H]2C1	none
O=C(c1cccc(Cl)c1)N1Cc2ccccc2CC2(CCCN2Cc2ccncc2)C1 (configuration not stated)	KDM5B inhibitor 50.1µM
Cc1cn2nc(-c3nc(C4CCCN(C(=O)c5sccc5C)C4)no3)cc2c(=O)[nH]1 (configuration not stated)	KDM5B inhibitor 25.1µM

Screening data: PubChem BioAssay, National Center for Advancing Translational Sciences (NCATS)
